Laboratory results reported in the supplement of paper PMC7765376.
Counter-ions that a name gives are not always drawn. Over roughly 1,500 compounds, “Excess HSA synergy score (sum over dose matrix of excess over highest single agent)” has its median near 43; the lowest 2% begin near -900. This excerpt belongs to a sample that is enriched for the lowest values.

Test system: PEO-1
Assay: Excess HSA synergy score (sum over dose matrix of excess over highest single agent) (score (summed % response)); higher = less synergy / more antagonism (negative = synergy)
Settings: 72 h, read-out: viability/apoptosis luminescence (CellTiter-Glo or Caspase3-Glo / not stated per table)
[1] = matrix design: 6x6, 5-fold dilutions (primary screen)
[2] = matrix design: 10x10, 9-step dilutions (confirmatory)

| SMILES | Excess HSA synergy score [1] | Excess HSA synergy score [2] |
| --- | --- | --- |
| CC(C)CC(N(C)C)C1(c2ccc(Cl)cc2)CCC1 (stereo not drawn) [Sibutramine hydrochloride] + CC[C@H](NC(=O)[C@H](C)NC)C(=O)N1C[C@@H](O)C[C@H]1Cc1c(-c2[nH]c3cc(F)ccc3c2C[C@@H]2C[C@H](O)CN2C(=O)[C@H](CC)NC(=O)[C@H](C)NC)[nH]c2cc(F)ccc12 [Birinapant] | 96.7 | – |
| CO[C@H]1CC[C@@H](O[C@H]2C[C@H]([C@]3(C)CC[C@]4(C[C@H](O)[C@@H](C)[C@@H]([C@@H](C)/C=C(\C)C(=O)[C@H](C)C[C@H](C)C(=O)O)O4)O3)O[C@]3(O[C@@H]([C@H]4O[C@@](O)(CO)[C@H](C)C[C@@H]4C)C[C@@H]3C)[C@@H]2C)O[C@@H]1C [Nanchangmycin] + CC[C@H](NC(=O)[C@H](C)NC)C(=O)N1C[C@@H](O)C[C@H]1Cc1c(-c2[nH]c3cc(F)ccc3c2C[C@@H]2C[C@H](O)CN2C(=O)[C@H](CC)NC(=O)[C@H](C)NC)[nH]c2cc(F)ccc12 [Birinapant] | -308 | -1080 |
| CC(C)[C@]12O[C@H]1[C@@H]1O[C@]13[C@]1(O[C@H]1C[C@H]1C4=C(CC[C@@]13C)C(=O)OC4)[C@@H]2O [Triptolide] + CC[C@H](NC(=O)[C@H](C)NC)C(=O)N1C[C@@H](O)C[C@H]1Cc1c(-c2[nH]c3cc(F)ccc3c2C[C@@H]2C[C@H](O)CN2C(=O)[C@H](CC)NC(=O)[C@H](C)NC)[nH]c2cc(F)ccc12 [Birinapant] | -151 | -1170 |
| C/C=C(/C)C(=O)O[C@H]1C(C)=C2[C@H]([C@@H]1OC(=O)CCCCCCC)[C@@](C)(OC(C)=O)C[C@H](OC(=O)CCC)[C@@]1(O)[C@H]2OC(=O)[C@@]1(C)O [Thapsigargin] + CC[C@H](NC(=O)[C@H](C)NC)C(=O)N1C[C@@H](O)C[C@H]1Cc1c(-c2[nH]c3cc(F)ccc3c2C[C@@H]2C[C@H](O)CN2C(=O)[C@H](CC)NC(=O)[C@H](C)NC)[nH]c2cc(F)ccc12 [Birinapant] | -265 | -912 |
| N=c1c2c(-c3ccccc3)c(-c3ccccc3)n(Cc3ccccc3)c2ncn1[C@H]1CC[C@H](O)CC1 + CC[C@H](NC(=O)[C@H](C)NC)C(=O)N1C[C@@H](O)C[C@H]1Cc1c(-c2[nH]c3cc(F)ccc3c2C[C@@H]2C[C@H](O)CN2C(=O)[C@H](CC)NC(=O)[C@H](C)NC)[nH]c2cc(F)ccc12 [Birinapant] | -361 | – |
| CC[C@@]1([C@@H]2O[C@@H]([C@H]3O[C@@](O)(CO)[C@H](C)C[C@@H]3C)C[C@@H]2C)CC[C@H]([C@]2(C)CC[C@]3(C[C@H](O)[C@@H](C)[C@@H]([C@@H](C)[C@@H](OC)[C@H](C)C(=O)O)O3)O2)O1 [Monensin sodium salt] + CC[C@H](NC(=O)[C@H](C)NC)C(=O)N1C[C@@H](O)C[C@H]1Cc1c(-c2[nH]c3cc(F)ccc3c2C[C@@H]2C[C@H](O)CN2C(=O)[C@H](CC)NC(=O)[C@H](C)NC)[nH]c2cc(F)ccc12 [Birinapant] | -104 | – |
| CCOC(=O)Nc1ccc(NCc2ccc(F)cc2)cc1N [Retigabine] + CC[C@H](NC(=O)[C@H](C)NC)C(=O)N1C[C@@H](O)C[C@H]1Cc1c(-c2[nH]c3cc(F)ccc3c2C[C@@H]2C[C@H](O)CN2C(=O)[C@H](CC)NC(=O)[C@H](C)NC)[nH]c2cc(F)ccc12 [Birinapant] | 64.5 | – |
| Cc1n[nH]c2ccc(-c3cncc(OC[C@@H](N)Cc4c[nH]c5ccccc45)c3)cc12 + CC[C@H](NC(=O)[C@H](C)NC)C(=O)N1C[C@@H](O)C[C@H]1Cc1c(-c2[nH]c3cc(F)ccc3c2C[C@@H]2C[C@H](O)CN2C(=O)[C@H](CC)NC(=O)[C@H](C)NC)[nH]c2cc(F)ccc12 [Birinapant] | -218 | – |
| CC1C=CC=CCCC=CC=CC=CC=CC(OC2OC(C)C(O)C(N)C2O)CC2OC(O)(CC(O)C(O)CCC(O)CC(O)CC(O)CC(=O)OC(C)C(C)C1O)CC(O)C2C(=O)O (stereo not drawn) [Nystatin] + CC[C@H](NC(=O)[C@H](C)NC)C(=O)N1C[C@@H](O)C[C@H]1Cc1c(-c2[nH]c3cc(F)ccc3c2C[C@@H]2C[C@H](O)CN2C(=O)[C@H](CC)NC(=O)[C@H](C)NC)[nH]c2cc(F)ccc12 [Birinapant] | 90.8 | – |
| CC1=C2C[C@H]3[C@@H](CC=C4C[C@@H](O)CC[C@@]43C)[C@@H]2CC[C@]12O[C@@H]1C[C@H](C)CN[C@H]1[C@H]2C [Cyclopamine] + CC[C@H](NC(=O)[C@H](C)NC)C(=O)N1C[C@@H](O)C[C@H]1Cc1c(-c2[nH]c3cc(F)ccc3c2C[C@@H]2C[C@H](O)CN2C(=O)[C@H](CC)NC(=O)[C@H](C)NC)[nH]c2cc(F)ccc12 [Birinapant] | 82.1 | – |
| CC1(N2CCC(n3c([C@@H]4CCCNC4)nc4ccccc43)CC2)CCCCCCC1 + CC[C@H](NC(=O)[C@H](C)NC)C(=O)N1C[C@@H](O)C[C@H]1Cc1c(-c2[nH]c3cc(F)ccc3c2C[C@@H]2C[C@H](O)CN2C(=O)[C@H](CC)NC(=O)[C@H](C)NC)[nH]c2cc(F)ccc12 [Birinapant] | 152 | – |
| O=C(O)C(=O)CBr [3-Bromopyruvate] + CC[C@H](NC(=O)[C@H](C)NC)C(=O)N1C[C@@H](O)C[C@H]1Cc1c(-c2[nH]c3cc(F)ccc3c2C[C@@H]2C[C@H](O)CN2C(=O)[C@H](CC)NC(=O)[C@H](C)NC)[nH]c2cc(F)ccc12 [Birinapant] | 97.1 | – |
| O=C(N[C@H]1CN2CCC1CC2)c1ccc(Cl)cc1 + CC[C@H](NC(=O)[C@H](C)NC)C(=O)N1C[C@@H](O)C[C@H]1Cc1c(-c2[nH]c3cc(F)ccc3c2C[C@@H]2C[C@H](O)CN2C(=O)[C@H](CC)NC(=O)[C@H](C)NC)[nH]c2cc(F)ccc12 [Birinapant] | 162 | – |
| CC(C)c1cccc(C(C)C)c1O [Propofol] + CC[C@H](NC(=O)[C@H](C)NC)C(=O)N1C[C@@H](O)C[C@H]1Cc1c(-c2[nH]c3cc(F)ccc3c2C[C@@H]2C[C@H](O)CN2C(=O)[C@H](CC)NC(=O)[C@H](C)NC)[nH]c2cc(F)ccc12 [Birinapant] | 6.44 | – |
| CC[C@@H]1[C@@H](C)O[C@@](O)([C@@H](C)[C@H](O)[C@H](C)[C@H]2OC(=O)/C=C/C=C/[C@H](C)[C@@H]([C@@H](C)[C@@H](O)[C@H](C)[C@@]3(O)C[C@@H](O[C@H]4C[C@H](O)[C@H](O)[C@H](C)O4)[C@H](CC)[C@@H](C)O3)OC(=O)/C=C/C=C/[C@@H]2C)C[C@H]1O[C@H]1C[C@H](O)[C@H](O)[C@H](C)O1 [Azalomycin-B] + CC[C@H](NC(=O)[C@H](C)NC)C(=O)N1C[C@@H](O)C[C@H]1Cc1c(-c2[nH]c3cc(F)ccc3c2C[C@@H]2C[C@H](O)CN2C(=O)[C@H](CC)NC(=O)[C@H](C)NC)[nH]c2cc(F)ccc12 [Birinapant] | -24.5 | – |
| C[C@]12O[C@H](C[C@]1(O)CO)n1c3ccccc3c3c4c(c5c6ccccc6n2c5c31)CNC4=O [Lestaurtinib] + CC[C@H](NC(=O)[C@H](C)NC)C(=O)N1C[C@@H](O)C[C@H]1Cc1c(-c2[nH]c3cc(F)ccc3c2C[C@@H]2C[C@H](O)CN2C(=O)[C@H](CC)NC(=O)[C@H](C)NC)[nH]c2cc(F)ccc12 [Birinapant] | -142 | – |
| CO/C1=C\C(C)=C\[C@@H](C)[C@@H](O)[C@@H](C)C/C(C)=C/C=C/[C@H](OC)[C@@H]([C@@H](C)[C@@H](O)[C@H](C)[C@@]2(O)C[C@@H](O)[C@H](C)[C@@H](C(C)C)O2)OC1=O [Bafilomycin A1] + CC[C@H](NC(=O)[C@H](C)NC)C(=O)N1C[C@@H](O)C[C@H]1Cc1c(-c2[nH]c3cc(F)ccc3c2C[C@@H]2C[C@H](O)CN2C(=O)[C@H](CC)NC(=O)[C@H](C)NC)[nH]c2cc(F)ccc12 [Birinapant] | – | -1470 |
| C[C@@]12OC(=O)[C@]1([C@@H](O)[C@@H]1C=CCCC1)NC(=O)[C@@H]2CCCl [Marizomib] + CC[C@H](NC(=O)[C@H](C)NC)C(=O)N1C[C@@H](O)C[C@H]1Cc1c(-c2[nH]c3cc(F)ccc3c2C[C@@H]2C[C@H](O)CN2C(=O)[C@H](CC)NC(=O)[C@H](C)NC)[nH]c2cc(F)ccc12 [Birinapant] | -95.7 | – |
| CCNC(=O)C[C@@H]1N=C(c2ccc(Cl)cc2)c2cc(OC)ccc2-n2c(C)nnc21 + CC[C@H](NC(=O)[C@H](C)NC)C(=O)N1C[C@@H](O)C[C@H]1Cc1c(-c2[nH]c3cc(F)ccc3c2C[C@@H]2C[C@H](O)CN2C(=O)[C@H](CC)NC(=O)[C@H](C)NC)[nH]c2cc(F)ccc12 [Birinapant] | -120 | – |
| CC(C)NC1CCn2c(=O)[nH]c3cccc(c32)C1O (stereo not drawn) [Zilpaterol] + CC[C@H](NC(=O)[C@H](C)NC)C(=O)N1C[C@@H](O)C[C@H]1Cc1c(-c2[nH]c3cc(F)ccc3c2C[C@@H]2C[C@H](O)CN2C(=O)[C@H](CC)NC(=O)[C@H](C)NC)[nH]c2cc(F)ccc12 [Birinapant] | 413 | – |
